These results are taken from PubChem BioAssay (NCATS).

A number with no mark means an inactive call. Records with an inconclusive call do not appear. Active and inactive are the calls of the source. Unless noted, calls follow the shape of the dose curve; as a rule, active = well fitted curve in the direction sought with a large enough effect; inconclusive = small, poorly fitted or top-dose-only effect, or another doubt; inactive = no such curve, though single readings can be large; an effect the other way counts as inactive or inconclusive.

The test system of one test is CASKI. The test is described as follows: Primary qHTS to identify gynecologic anti-cancer compounds using libraries of approved drugs and bioactive compounds (AID 1345084). Also: nearly all actives have a fitted effect of over 55% in size. Also: potency is read from the fitted curve at half-maximal effect. The conditions noted are these: Gynecologic cancer cell panel viability, ATPlite luminescence, 48 h; series mostly up to 57.5 µM. The essentials: (§1)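 Cells, 1,000 per well, were allowed to settle for 16 h at 37 C before compound addition. Five concentrations were tested for 48 h, and viability was read by ATPlite luminescence after 15 min at room temperature.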

In a further test the test system is Es-2. Described as above. The conditions noted are these: Gynecologic cancer cell panel viability, ATPlite luminescence, 48 h; series mostly up to 57.5 µM. The procedure, abridged:
as §1
On the technique in general: In ATP-based viability assays light output follows the ATP content of the culture.

The test system of the next test is HeLa. Described as above. The settings on record: Gynecologic cancer cell panel viability, ATPlite luminescence, 48 h; series mostly up to 57.5 µM. The essentials:
as §1

For another test, the system named is JEG-3. The test is described as above. The conditions noted are these: Gynecologic cancer cell panel viability, ATPlite luminescence, 48 h; series mostly up to 57.5 µM. The procedure, abridged:
as §1

A further test relates to SKOV3. Described as above. The conditions noted are these: Gynecologic cancer cell panel viability, ATPlite luminescence, 48 h; series mostly up to 57.5 µM. The essentials: as §1
Another test concerns Tov-21-G. The description is as above. The settings on record: Gynecologic cancer cell panel viability, ATPlite luminescence, 48 h; series mostly up to 57.5 µM. The essentials:
as §1

For a further test, the system named is Tov112D. Described as above. The settings on record: Gynecologic cancer cell panel viability, ATPlite luminescence, 48 h; series mostly up to 57.5 µM. The procedure, abridged: as §1
The nature of test [1]: Drug repurposing screens with cells derived from glioblastoma tumor samples (AID 1345199). Also: nearly all actives have a fitted effect of over 40% in size. Also: potency is read from the fitted curve at half-maximal effect. As to activity, negative = cell killing: % is scaled to controls: 0 for no effect and ±100 for the full control effect. The settings on record: GBM patient neurospheres viability, ATP luminescence, 48 h. The essentials:
(§2)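 Primary testing used CD133+ neurospheres from four GBM patients, seven concentrations, 48 h exposure and ATP-based viability; confirmation added three slower-growing patient lines.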

A further test deals with astro. The test is described as above. The settings on record: viability, ATP luminescence, 48 h; series mostly up to 45.9 µM. The procedure, abridged: as §2
The subject of a further test is Hek293T. Nature of the test: Primary qHTS to identify gynecologic anti-cancer compounds using libraries of approved drugs and bioactive compounds (AID 1345084). Also: nearly all actives have a fitted effect of over 55% in size. Also: potency is read from the fitted curve at half-maximal effect. The conditions noted are these: Gynecologic cancer cell panel viability, ATPlite luminescence, 48 h, control line for the selectivity index; series mostly up to 57.5 µM. The essentials:
as §1
In general terms: Quantitative high-throughput screening tests each substance at several concentrations.

The next test deals with OV90. The description is as above. The settings on record: Gynecologic cancer cell panel viability, ATPlite luminescence, 48 h; series mostly up to 57.5 µM. The essentials:
as §1

The next test concerns PA-1. The test is described as above. The settings on record: Gynecologic cancer cell panel viability, ATPlite luminescence, 48 h; series mostly up to 57.5 µM. The essentials:
as §1

Test [2] can be described thus: qHTS assay to identify inhibitors of the type 1 interferon - major histocompatibility complex class I in skeletal muscle: Counter screen cell viability and HiBit confirmation (AID 1347412). Also: % is scaled to controls: 0 for no effect and ±100 for the full control effect; nearly all actives have a fitted effect of over 60% in size. The settings on record: iHSKM muscle cells + IFN-b, HiBiT or CellTiter-Glo, 24 h; Potency: HiBiT; Viability, at 45.9 µM (top of the series). The procedure, abridged: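 HLA-B*08:01–HiBiT knock-in immortalized human myoblasts (C25cl48) stimulated with 4.0 ng/ml human IFN-beta and dosed with compound in a 12-point 1:3 titration (top final 46 uM). After 24 hrs at 37 C, HiBiT lytic luminescence or CellTiter Glo ATP read out.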

The nature of test [3]: qHTS assay for small molecule activators of the human pregnane X receptor (PXR) signaling pathway (AID 720659; call rule not given here; also: 0% is about no effect).
Setting [4] is: at 20 µM (top of the series), tumour line C.
Where [5] appears, read: at 45.9 µM (top of the series), tumour line B.
[6] abbreviates: at 46.1 µM (top of the series), tumour line C.

For the compound `Clc1ccccc1C(c1ccccc1)(c1ccccc1)n1ccnc1`, the Potency entry in the test on CASKI, in the test with Es-2, with HeLa, with JEG-3, in the test on SKOV3 and with Tov-21-G was “inactive” throughout. Further, the Potency result in the test with Tov112D and in the test on astro was “inactive” in each case. Also, the activity, negative = cell killing in test [1] (setting [4]) is 1.49%. Further, the Potency in [1] (tumour line A) was 11.2 µM (active).

Regarding `CC(C)C(=O)Nc1ccc([N+](=O)[O-])c(C(F)(F)F)c1`, the Potency entry in the test on CASKI, in the test on Es-2, with HeLa, with Tov-21-G and in the test on Tov112D was “inactive” each time.

As to `O=C1N(c2ccccc2)c2ccccc2C1(Cc1ccncc1)Cc1ccncc1`, in the test with Es-2, the Potency was 1 µM (active). Moreover, the Potency entry in the test on HeLa, with Hek293T, in the test with JEG-3, in the test with OV90, in the test on PA-1 and with SKOV3 was “inactive” in each case. Further, the Potency result with Tov-21-G, with Tov112D and in the test with astro was “inactive” each time. The activity, negative = cell killing in test [1] (setting [5]) was -5.15%; in test [1] (at 45.9 µM (top of the series), tumour line D) it was -2.7%; in test [1] (setting [6]) it was -22.5%.

On to `CN1CCN2c3ccccc3Cc3ccccc3C2C1` (stereo not drawn), for which the Potency entry in the test on Es-2, with HeLa and with JEG-3 was “inactive” throughout. Moreover, the activity, negative = cell killing in [1] (setting [6]) is -2.24%. The Potency was 11.2 µM (active) in test [1] (tumour line A), 20 µM (active) in test [1] (tumour line D) and 20 µM (active) in the test with astro.

As to `COC(=O)Nc1nc2ccc(C(=O)c3cccs3)cc2[nH]1`, the Potency is 0.282 µM (active) in the test with Es-2; 0.158 µM (active) with HeLa; 0.355 µM (active) with JEG-3; 7.08 µM (active) in the test on OV90; 0.224 µM (active) in the test on PA-1; 0.316 µM (active) in the test with Tov112D.

As for `COc1ccccc1OCCNCC(O)COc1cccc2[nH]c3ccccc3c12` (stereo not drawn), the Potency result with Es-2, with HeLa, in the test on PA-1, in the test with SKOV3, in the test on Tov-21-G and with Tov112D was “inactive” in each case. Moreover, the Potency entry in the test on astro was “inactive”. Moreover, the activity, negative = cell killing in test [1] (setting [6]) was 3.12%. Moreover, in test [1] (tumour line A), the Potency was 11.2 µM (active).

`Cc1cc(C(C)(C)C)cc(C)c1CC1=NCCN1`: the Potency entry in the test with CASKI, in the test on JEG-3, with Tov-21-G, with Tov112D and in the test with astro was “inactive” in each case. Also, the activity, negative = cell killing in [1] (setting [4]) was -2.93%; in test [1] (at 21.2 µM (top of the series), tumour line B) it was -9.52%; in [1] (at 21.2 µM (top of the series), tumour line D), -25.7%.

`CN1CCC(=C2c3ccccc3C=Cc3ccccc32)CC1`: the Potency entry with CASKI, in the test with Es-2, in the test on HeLa, with JEG-3, in the test with PA-1 and in the test with SKOV3 was “inactive” in each case. The Potency entry with Tov-21-G and in the test with Tov112D was “inactive” each time. In addition, the activity, negative = cell killing in [1] (setting [6]) was -12.4%. Further, the Potency is 3.55 µM (active) in test [1] (tumour line A), 25.1 µM (active) in [1] (tumour line B), 20 µM (active) in test [1] (tumour line D) and 17.8 µM (active) in the test on astro.

On to `Fc1ccc([C@@H]2CCNC[C@H]2COc2ccc3c(c2)OCO3)cc1`, for which the Potency result with CASKI, in the test on HeLa, with Hek293T, with JEG-3, in the test with PA-1 and with Tov-21-G was “inactive” in each case. The Potency result (in the test with Tov112D; in [2]) was “inactive” throughout. For the same compound, the Potency in the test with astro was 22.4 µM (active).

Consider `O=c1[nH]cc(F)c(=O)[nH]1`, for which the Potency entry in the test on CASKI, with Es-2, in the test on HeLa, in the test on Hek293T, in the test on OV90 and in the test on SKOV3 was “inactive” each time. The Potency entry in the test with Tov112D was “inactive”. Further, the activity, negative = cell killing in test [1] (setting [5]) is -26.1%; in test [1] (at 46 µM (top of the series), tumour line A), -11.3%; in test [1] (setting [6]), -29.9%. Moreover, in test [3], the result was inactive.

Regarding `OCCN1CCN(CCCN2c3ccccc3Sc3ccc(C(F)(F)F)cc32)CC1`, the Potency entry with Es-2, in the test with HeLa, in the test on JEG-3, with PA-1, in the test on SKOV3 and in the test on Tov-21-G was “inactive” each time. Moreover, the Potency result (in the test on Tov112D; in test [2]) was “inactive” each time. Further, in [1] (setting [6]), the activity, negative = cell killing is -28.6%. For the same compound, the Potency in [1] (tumour line A) was 1.26 µM (active); in test [1] (tumour line D), 10 µM (active); with astro, 22.4 µM (active).
